Results filed as inconclusive are left out. Calls of active or inactive are those of the source. Unless noted, calls follow the shape of the dose curve; as a rule, active = well fitted curve in the direction sought with a large enough effect in the repeat runs; inconclusive = weak or mixed curves; inactive = flat fitted curve, though single readings scatter.
Key:
[1] = qHTS assay to test for compound auto fluorescence at 535 nm (green) in HEK293 cells (AID 720680)
[2] = qHTS assay to test for compound auto fluorescence at 460 nm (blue) in HEK293 cell free culture (AID 720681)
Method in brief: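 Compounds were added to cell-free DMEM with 10% FBS and fluorescence read directly. The blue channel used 405 nm excitation and 460 nm emission, with triamterene as the reference fluorophore.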

[3] = qHTS assay to test for compound auto fluorescence at 535 nm (green) in HEK293 cell free culture (AID 720682)
Method in brief: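 Green-label autofluorescence (485 nm excitation, 535 nm emission) measured on compound added to cell-free culture medium (DMEM, 10% FBS). Output is expressed relative to fluorescein.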

[4] = qHTS assay to test for compound auto fluorescence at 590 nm (red) in HEK293 cell free culture (AID 720683)
Method in brief: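 Cell-free wells of DMEM with 10% FBS received compound, and intrinsic fluorescence was read at excitation/emission 540/590 nm. Values expressed as equivalence to Rose Bengal sodium.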

[5] = qHTS assay to test for compound auto fluorescence at 590 nm (red) in HepG2 cell free culture (AID 720684)
Method in brief: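 Compound was pinned into wells holding MEM with 10% FBS and no cells, and red fluorescence was read at Ex/Em 540/590 nm. Signal is expressed as auto fluorescence equivalency relative to Rose Bengal sodium.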

[6] = qHTS assay to test for compound auto fluorescence at 460 nm (blue) in HepG2 cell free culture (AID 720685)
Method in brief: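 Compound (23 nL) or DMSO pinned into cell-free MEM with 10% FBS; blue fluorescence read at 405/460 nm excitation/emission, expressed as auto-fluorescence equivalency to triamterene.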

[7] = qHTS assay to test for compound auto fluorescence at 535 nm (green) in HepG2 cell free culture (AID 720686)
[8] = qHTS assay to test for compound auto fluorescence at 460 nm (blue) in HepG2 cells (AID 720687)
Method in brief: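 HepG2 cells in MEM with 10% FBS, attached overnight at 37 C, were exposed to compound or DMSO for 1 hr at 37 C, 5% CO2. Blue fluorescence was read at 405/460 nm, with triamterene as reference fluorophore.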

[9] = target: Glucocorticoid receptor (Homo sapiens) (UniProt P04150); assay: qHTS assay to identify small molecule agonists of the glucocorticoid receptor (GR) signaling pathway (AID 720691; active = well fitted activation curve with a large enough effect in the signal ratio in the repeat runs, not every such curve was filed as active; the % refers to the signal ratio)
Sequence of Glucocorticoid receptor (Homo sapiens) (P04150 whole entry, looked up): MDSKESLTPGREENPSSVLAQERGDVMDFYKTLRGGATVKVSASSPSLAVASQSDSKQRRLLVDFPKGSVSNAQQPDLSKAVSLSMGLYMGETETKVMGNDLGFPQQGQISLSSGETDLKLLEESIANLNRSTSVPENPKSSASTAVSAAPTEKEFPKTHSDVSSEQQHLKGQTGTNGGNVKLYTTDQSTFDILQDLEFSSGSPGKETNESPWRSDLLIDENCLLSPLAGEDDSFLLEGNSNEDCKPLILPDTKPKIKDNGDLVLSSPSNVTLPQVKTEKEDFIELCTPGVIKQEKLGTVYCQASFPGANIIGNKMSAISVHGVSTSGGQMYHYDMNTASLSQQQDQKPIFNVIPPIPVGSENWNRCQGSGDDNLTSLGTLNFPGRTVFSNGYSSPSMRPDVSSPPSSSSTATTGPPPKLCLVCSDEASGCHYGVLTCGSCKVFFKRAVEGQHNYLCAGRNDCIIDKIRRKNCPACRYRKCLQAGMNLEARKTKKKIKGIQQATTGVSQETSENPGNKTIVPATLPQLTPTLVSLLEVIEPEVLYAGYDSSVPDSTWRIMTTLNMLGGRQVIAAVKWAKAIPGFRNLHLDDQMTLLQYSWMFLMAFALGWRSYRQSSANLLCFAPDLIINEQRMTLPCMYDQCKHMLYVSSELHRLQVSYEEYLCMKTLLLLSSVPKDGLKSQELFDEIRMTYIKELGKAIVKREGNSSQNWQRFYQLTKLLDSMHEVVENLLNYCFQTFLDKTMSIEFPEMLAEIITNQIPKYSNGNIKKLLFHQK
Method in brief: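 qHTS in GR-bla HeLa cells: 4 h settling at 37 C/5% CO2, 18 h compound incubation at 37 C, 2 h LiveBLAzer B/G FRET substrate at room temperature, fluorescence intensity measured.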

[10] = target: Glucocorticoid receptor (Homo sapiens) (UniProt P04150); assay: qHTS assay to identify small molecule antagonists of the glucocorticoid receptor (GR) signaling pathway (AID 720692; active = well fitted inhibition curve with a large enough effect in the signal ratio in the repeat runs, not every such curve was filed as active; the % refers to the signal ratio)
Method in brief: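 Inhibition of glucocorticoid signalling is measured in HeLa cells with a GRE-controlled beta-lactamase reporter; cells are co-treated with compound and 5 nM dexamethasone (final) for 18 h before FRET substrate readout.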
% is scaled to controls: 0 for no effect and ±100 for the full control effect.

C=CCCCC
inactive: outcome [1] | outcome [2] | outcome [3] | outcome [4] | outcome [5] | outcome [6] | outcome [7] | outcome [8] | Potency [9] | outcome [10]

CCCCCCCCCCOC(C)=O
inactive: outcome [1] | outcome [2] | outcome [3] | outcome [4] | outcome [5] | outcome [6] | outcome [7] | outcome [8] | Potency [9] | outcome [10]

[O]=[Mo](=[O])=[O]
inactive: fluorescence, % of fluorescein [1] -0.0315% [at 18.6 µM] | fluorescence, % of fluorescent control [2] 0.0055% [at 18.6 µM] | activity change [3] 0.118% [at 18.6 µM] | fluorescence, % of fluorescent control [4] 0.0845% [at 18.6 µM] | fluorescence, % of Rose Bengal [5] 0.0301% [at 18.6 µM] | fluorescence, % of fluorescent control [6] 0.041% [at 18.6 µM] | fluorescence, % of fluorescein control [7] -0.0406% [at 18.6 µM] | fluorescence, % of fluorescent control [8] 0.0613% [at 18.6 µM] | Potency [9] | outcome [10]

CC1CCc2c(N3CCC(O)CC3)c(F)cc3c(=O)c(C(=O)O)cn1c23 (stereo not given)
inactive: outcome [1] | outcome [2] | outcome [3] | outcome [4] | outcome [5] | outcome [6] | outcome [7] | outcome [8] | Potency [9] | outcome [10]

OC[C@H]1O[C@@H](O[C@@H]2[C@@H](CO)O[C@](O)(CO)[C@H]2O)[C@H](O)[C@@H](O)[C@H]1O
inactive: outcome [1] | outcome [2] | outcome [3] | outcome [4] | outcome [5] | outcome [6] | outcome [7] | outcome [8] | Potency [9] | outcome [10]

C=CCCCCCCCC
inactive: outcome [1] | outcome [2] | outcome [3] | outcome [4] | outcome [5] | outcome [6] | outcome [7] | outcome [8] | Potency [9] | outcome [10]

CCCCCC(C)O (stereo not given)
inactive: outcome [1] | outcome [2] | outcome [3] | outcome [4] | outcome [5] | outcome [6] | outcome [7] | outcome [8] | Potency [9] | outcome [10]

CC(=O)O[Si](C)(OC(C)=O)OC(C)=O
inactive: outcome [1] | outcome [2] | outcome [3] | outcome [4] | outcome [5] | outcome [6] | outcome [7] | outcome [8] | Potency [9] | outcome [10]

O=C1CCC(=O)N1Cl
inactive: outcome [1] | outcome [2] | outcome [3] | outcome [4] | outcome [5] | outcome [6] | outcome [7] | outcome [8] | Potency [9] | outcome [10]

Cc1ncc([N+](=O)[O-])n1CC(C)O (stereo not given)
inactive: outcome [1] | outcome [2] | outcome [3] | outcome [4] | outcome [5] | outcome [6] | outcome [7] | outcome [8] | Potency [9] | outcome [10]

C/C=C(\C)C(C)=O
inactive: outcome [1] | outcome [2] | outcome [3] | outcome [4] | outcome [5] | outcome [6] | outcome [7] | outcome [8] | Potency [9] | outcome [10]

CCC(=O)CC
inactive: outcome [1] | outcome [2] | outcome [3] | outcome [4] | outcome [5] | outcome [6] | outcome [7] | outcome [8] | Potency [9] | outcome [10]

COC(=O)CCCCC(=O)O
inactive: outcome [1] | outcome [2] | outcome [3] | outcome [4] | outcome [5] | outcome [6] | outcome [7] | outcome [8] | Potency [9] | outcome [10]

CC(=O)CCC1=C(C)CCCC1(C)C
inactive: outcome [1] | outcome [2] | outcome [3] | outcome [4] | outcome [5] | outcome [6] | outcome [7] | outcome [8] | Potency [9] | outcome [10]

Cc1c(NC(=O)c2cccnc2)c(=O)n(-c2ccccc2)n1C
inactive: fluorescence, % of fluorescein [1] -0.0295% [at 18.6 µM] | fluorescence, % of fluorescent control [2] -0.0145% [at 18.6 µM] | activity change [3] 0.0113% [at 18.6 µM] | fluorescence, % of fluorescent control [4] -0.0161% [at 18.6 µM] | fluorescence, % of Rose Bengal [5] 0.102% [at 18.6 µM] | fluorescence, % of fluorescent control [6] -0.005% [at 18.6 µM] | fluorescence, % of fluorescein control [7] -0.0688% [at 18.6 µM] | fluorescence, % of fluorescent control [8] 0.0214% [at 18.6 µM] | Potency [9] | outcome [10]

CC1c2ccccc2CN1NC(=O)c1ccc(Cl)c(S(N)(=O)=O)c1 (stereo not given)
inactive: outcome [1] | outcome [2] | outcome [3] | outcome [4] | outcome [5] | outcome [6] | outcome [7] | outcome [8] | Potency [9] | outcome [10]

Cc1cccc(Cl)c1
inactive: outcome [1] | outcome [2] | outcome [3] | outcome [4] | outcome [5] | outcome [6] | outcome [7] | outcome [8] | Potency [9] | outcome [10]

CC1(C)Cc2cccc(N)c2O1
inactive: outcome [1] | outcome [2] | outcome [3] | outcome [4] | outcome [5] | outcome [6] | outcome [7] | outcome [8] | Potency [9] | outcome [10]

C=CCN1C[C@H](C(=O)N(CCCN(C)C)C(=O)NCC)C[C@@H]2c3cccc4[nH]cc(c34)C[C@H]21
inactive: outcome [1] | outcome [2] | outcome [3] | outcome [4] | outcome [5] | outcome [6] | outcome [7] | outcome [8] | Potency [9] | outcome [10]

C=C(C)[C@@H]1CC=C(C)C(=O)C1
inactive: outcome [1] | outcome [2] | outcome [3] | outcome [4] | outcome [5] | outcome [6] | outcome [7] | outcome [8] | Potency [9] | outcome [10]

COC(=O)c1ccccc1C(=O)O
inactive: outcome [1] | outcome [2] | outcome [3] | outcome [4] | outcome [5] | outcome [6] | outcome [7] | outcome [8] | Potency [9] | outcome [10]

CCCCOCCOC(=O)COc1ccc(Cl)cc1Cl
inactive: outcome [1] | outcome [2] | outcome [3] | outcome [4] | outcome [5] | outcome [6] | outcome [7] | outcome [8] | Potency [9] | outcome [10]

Reference: PubChem BioAssay (Tox21)
